The results in this text go back to ChEMBL document CHEMBL4513216, “Probing the Open Global Health Chemical Diversity Library for Multistage-Active Starting Points for Next-Generation Antimalarials” (ACS Infect Dis, 2020).

Each structure is given as a SMILES string. The whole screen tested about 68,000 compounds, of which about 2,700 (4%) showed an effect of 50% or more. The sample as a whole holds a higher share of strong results than the screen did.

This experiment has as its system Plasmodium berghei. Nature of the experiment: Screen against P. berghei liver stage (PbLuc), transformed with Luciferase, at 2uM. The following applies: tested at 2 uM. The format is functional, HepG2.
As for `C[C@@H]1CN(C(=O)c2cccs2)C[C@]12CCN(CCN(C)C)C2=O`, the INHIBITION amounted to 6.12%.
The value for `NCc1cccc(-c2cccnc2C(=O)NCCN2CCCC2)c1` was 1.07%.
The value for `Cc1ocnc1C(=O)N(C)[C@@H]1CC[C@@H](Oc2ccccc2)[C@@H]1O` was 67.27%.
The value for `CC(C)n1c(C2CCCN(CC(=O)NC(N)=O)C2)nc2ccccc21` (centres undefined) was 0.31%; that for `CN(CC1CCCC1)C(=O)c1cn(C)nc1-c1cccnc1` was 32.67%.
As for `CC(C)S(=O)(=O)N1CCCC(c2cccc(C(=O)O)c2)C1` (centres undefined), the INHIBITION is recorded as 49.88%.
The value for `CCCOc1ccc(CNC(=O)N2CCC(C(N)=O)C2)cc1` (centres undefined) was 76.69%.
The value for `Cc1nn(C)c(C)c1CC(=O)N1CCC(N(C)c2cccnn2)CC1` was -48.87%; that for `O=C(NCC1CCCO1)c1cc(-c2ccncc2)c2cnccc2n1` (centres undefined) was 26.69%.
The value for `O=C(CSCC1CC1)N1C[C@H]2CC[C@@H](C1)N(Cc1ccccn1)C2=O` was 36.66%; that for `Cc1cccc(N(C)S(=O)(=O)c2cc(C(=O)O)cs2)c1` was 68.24%.
`Cc1ncc(CNC(=O)CCc2ccccc2F)c(C2CCCN2C)n1` (centres undefined): the INHIBITION is given as 4.66%.
Consider `Cc1cccc(C(=O)N2CCO[C@H]3[C@H](OCCN(C)C)CC[C@@H]32)n1`, for which the INHIBITION stood at 19.98%.
The value for `O=C(c1cccn1Cc1cccs1)N1CCN(C2CC2)CC1` was -14.3%; that for `CN(C)C(=O)CN1CCCCC1c1nc(N)ncc1-c1cccc(F)c1` (centres undefined) was 65.76%; that for `O=C(CCC1CCCC1)NCCn1nc(C2CCNC2)c2cccnc21` (centres undefined) was 34.24%.
The value for `O=C(NCCc1noc(C2CCCO2)n1)c1cn2ccsc2n1` (centres undefined) was 40.88%; that for `Cc1nc(C)n(CC2CCCN2CC(=O)NCCC2=CCCCC2)n1` (centres undefined) was 24.17%.
The value for `Cc1ccc(-c2cn[nH]c2C2CCCN(c3ncccn3)C2)cc1` (centres undefined) was -16.71%; that for `O=C(O)c1ccccc1-c1ccc(CNC(=O)C2CCOCC2)cc1` was 22.95%.
As to `Cc1nn(C)c2cnn(Cc3ccc(C(=O)N4CCN(C)CC4)o3)c12`, the INHIBITION is recorded as 1.33%.
The value for `O=C1N(CC2CC2)CCC12CCCN(c1ncc(F)cn1)C2` (centres undefined) was -14.61%; that for `COCCc1noc(CN(C)c2cc(C)ncn2)n1` was 41.63%; that for `O=C1N(Cc2ccccc2)C[C@H]2CN(Cc3ccccc3Cl)CCN12` was 64.44%.
The value for `COc1c(CNCc2ccc(C(=O)N(C)C(C)C)cc2)c(C)nn1C` was 4.55%.
Take `COc1cccc(CC2CN(C3CCN(C(C)=O)CC3)CCO2)c1` (centres undefined): the INHIBITION is on record as 17.75%.
Consider `CCN(CC)S(=O)(=O)CC(=O)Nc1ccsc1`, for which the INHIBITION is reported as 64.08%.
The value for `Cc1ccnc(N2CCC(OCCN3CCCCC3)C2)n1` (centres undefined) was 12.29%; that for `COC(=O)c1ccc(NC(C)c2ccc3c(c2)CCC(=O)N3)nn1` (centres undefined) was 34.22%; that for `CNc1cncc(C2CCCN2S(=O)(=O)c2ccc(F)cc2)n1` (centres undefined) was 2.8%.
The value for `CS(=O)(=O)N1CC[C@]2(O)CCN(c3cc(C#N)ccn3)C[C@@H]2C1` was 19.44%; that for `Cc1ccc(CN2CCC3(CC2)NC(=O)CC3c2ccccc2)s1` (centres undefined) was 57.85%; that for `CCc1[nH]c2c(CNC(=O)C3CCC(=O)NC3)cc(C)cc2c1C` (centres undefined) was 11.37%.
The value for `CCN(CC)S(=O)(=O)N(C)Cc1ccc2c(c1)OCCO2` was 8.06%; that for `CC(O)c1cnn(-c2ccccc2)c1` (centres undefined) was 23.06%.
With `Cn1cc(CN2CCOC(c3cccc(-c4cncnc4)n3)C2)cn1` (centres undefined), the INHIBITION is given as 0.12%.
The value for `CCN1CCC(CNCc2c[nH]nc2C(C)(C)C)C1` (centres undefined) was 37.68%; that for `CN(CCc1cn[nH]c1)C(=O)C1CC(=O)N(Cc2ccccn2)C1` (centres undefined) was 48.93%.
The value for `COCc1nc(C(=O)N2CCCC(n3ccnc3C)C2)cs1` (centres undefined) was 53.69%; that for `COC(C)(C)C(=O)N1Cc2cnc(C(C)(C)C)nc2C1` was -82.18%; that for `CCN(CC)c1ccc(C(=O)N2C[C@H]3CC[C@@H](C2)N(CCOC)C3)cc1` was -34.04%.
The value for `CC(C)(C)NC(=O)CNc1ncc(Br)cn1` was -20.72%.
Take `Cc1nc(CN2C[C@@H]3CN(C(=O)c4cccn4C)C[C@@H]3C2=O)cs1`: the INHIBITION is reported as -32.67%.
The value for `CCc1n[nH]c(C2CN(CC(=O)NCCc3ccsc3)CCO2)n1` (centres undefined) was 12.46%; that for `CCN(CC1CCOC1)C(=O)c1ccccc1N1CCOCC1` (centres undefined) was -45.72%.
The value for `CC(=O)NC(C(=O)N(C)Cc1nnc2n1CCC2)C(C)C` (centres undefined) was -63.33%.
The value for `O=C([C@H]1C[C@H]2OCC[C@H]2N(CCc2ccccc2)C1)N1CCCCO1` was -10.8%; that for `O=C(c1cccc2ncccc12)N1CCCC(n2ccnc2)C1` (centres undefined) was 43.85%; that for `N#Cc1ccc(C(=O)N2CCC(Oc3ccc(C#N)cn3)CC2)cc1` was 20.49%.
Consider `COC1CCN(C(=O)C2CC(=O)N(c3ccccc3Br)C2)CC1` (centres undefined), for which the INHIBITION was 22.86%.
The value for `O=C(CCn1cccn1)N1C[C@H]2CC[C@@H](C1)N(Cc1ccccn1)C2=O` was -19.54%; that for `CCC(C)[C@H](N)c1nnc(SCC(=O)Nc2ccc(Br)cc2)o1` (some centres undefined) was -7.19%.
`CCN(CC)[C@@H]1CN(C(=O)c2ccc(C#N)cc2)[C@@H]2CCCO[C@H]12`: the INHIBITION is listed as -58.31%.
The value for `CN(C)C(=O)CNC(=O)c1nc(C2CC2)n(-c2ccccc2Cl)n1` was 65.76%; that for `COC[C@@]12CCC[C@@H]1CN(C(=O)Cc1ccco1)C2` was 53.08%; that for `Cc1cc(Cl)ccc1C(=O)N1C[C@H](C2CC2)[C@@H](N)C1` was 60.42%.
The value for `CN(C(=O)c1ccco1)C1CCC(NC(=O)OC(C)(C)C)CC1` (centres undefined) was 38.67%; that for `Cn1cc(CN2CC[C@H]3O[C@H](C(=O)Nc4cnccn4)CC[C@H]32)cn1` was -20.89%.
The value for `CC(C)Cc1cc(NC(=O)c2ccccc2)n(C)n1` was 49.9%; that for `O=C(c1ccsc1)N1CCN2C[C@H](OCc3cccnc3)C[C@H]2C1` was 16.22%.
In the case of `CS(=O)(=O)c1cn[nH]c1C1CCCCN1C(=O)c1cnccn1` (centres undefined), the INHIBITION is 17.39%.
The value for `CCc1ccc(NC(=O)N2C[C@H]3CC[C@@]4(N=C(C)N(C)C4=O)[C@H]3C2)cc1` was 17.4%.
The value for `Cc1cc(C(=O)NC2CCCCNC2=O)c(=O)[nH]c1C` (centres undefined) was 52.08%; that for `CCNC(=O)C1(Cc2cc(-c3ccc(C)cc3)no2)CCCN(C)C1` (centres undefined) was -40.35%; that for `COC(=O)C(C)(C)NC(=O)C1CC(=O)N(C2CC2)C1` (centres undefined) was 5.15%.
Consider `c1cnc(NC[C@@H]2CCC[C@@H]3CN(Cc4csnn4)C[C@@H]32)nc1`, for which the INHIBITION came out at 55.7%.
The value for `C=C(C)CN1CCN(Cc2nccn2C)C(C)C1` (centres undefined) was 36.95%; that for `Cc1noc(C)c1CCC(=O)NC(C)c1nnc2n1CCC2` (centres undefined) was 20.31%; that for `Cc1ccc(CN2CCN(Cc3ccc(N(C)C)nc3)CC2=O)cc1C` was 61.3%.
The value for `O=C(C1CCOCC1)N1CCc2ncnc(-c3ccc(F)cc3)c2CC1` was -7.01%.
Take `CC1=CCN(S(=O)(=O)c2cccc(C(=O)N3CCCN(C)CC3)c2)CC1`: the INHIBITION is 23.17%.
The value for `Cc1cc(C)c(CNC(=O)NCCOc2ccc3c(c2)CCC3)c(=O)[nH]1` was 14.11%; that for `O=C(CC1CC1)N[C@@H]1CN(Cc2ccncc2)C[C@@H]2CCCO[C@@H]21` was 29.01%.
The value for `CCCNC(=O)c1cc2c(nc1O)CCC(C)C2` (centres undefined) was 44.39%.
On to `N#Cc1ccc(NCc2cccc(COC3CCOCC3)c2)nc1`, for which the INHIBITION was found to be 66.24%.
Turning to `Cc1ccc(Oc2ncccc2C(=O)N(C)CC2OCCO2)c(C)c1`, the INHIBITION was 23.53%.
The value for `Cc1n[nH]c(C)c1NC(=O)C1CCCN(C(=O)NCC(C)C)C1` (centres undefined) was 52.95%.
The value for `COc1ccc(C)c2c1N(C(=O)c1cnc(C)s1)CCC2` was 18.01%.
The value for `O=C(NC[C@H]1OC[C@@H](NC(=O)c2ccccc2)[C@@H]1O)c1ccncc1` was 25.94%.
In the case of `CCc1nnc(NC(=O)c2ccc(C3CCCN3CC(C)C)s2)s1` (centres undefined), the INHIBITION turned out to be 52.98%.
The value for `CCc1cc(NCCN2CCNC2=O)n2nccc2n1` was 25.69%.
The value for `NC(=O)N1CCC2(CC1)CN(c1ccsc1)C(=O)CO2` was -12.73%; that for `Cc1ccc(CN2Cc3c(C(=O)N(C)C)nn(C)c3C2)s1` was -35.2%.
As for `O=C(c1ccon1)N1CCCCC1c1nc2cc(F)ccc2[nH]1` (centres undefined), the INHIBITION came out at 14.79%.
Regarding `CC(CN1CCOCC1)NC(=O)N(C)Cc1ccc(Cl)s1` (centres undefined), the INHIBITION is 2.8%.
The value for `COc1ccccc1CN1CC[C@H]2C[C@H](C(=O)N3CCCC3)O[C@H]2C1` was 15.89%.
The value for `CCCN(CCC)S(=O)(=O)NC(C)C(=O)N(C)C` (centres undefined) was -9.87%; that for `O=C(O)CCC(=O)N1CCN(CC2CC2)c2ncccc2C1` was 18.6%.
The value for `C[C@@H](NC(=O)c1cnccn1)c1c(-c2ccc(F)cc2)noc1C(=O)O` was 34.79%; that for `CC(O)CN1CCN(Cc2nnc(C3CC3)o2)CC1` (centres undefined) was 7.54%.
On to `Cc1nc(NCc2nonc2C)cc(C(C)Cn2nc(C)c(C)c2C)n1` (centres undefined), for which the INHIBITION was 84.94%.
The value for `CC1(C)CC(N(Cc2ccccc2)Cc2cccnc2)CC(C)(C)N1` was 26.52%.
As for `CCn1nc(C)c(CCNC(=O)C2CCCN(C(=O)N(C)C)C2)c1C` (centres undefined), the INHIBITION amounted to -17.7%.
The value for `Cc1ccc(N2CCCC(NCC(=O)Nc3cc(C)no3)C2)nn1` (centres undefined) was 6.3%; that for `CS(=O)(=O)c1ccc(C(=O)NCc2nc3cc(F)ccc3[nH]2)cc1` was 44.61%; that for `COc1ccccc1CN1CCC(c2nn(CCN)c3nccnc23)C1` (centres undefined) was -6.04%.
The value for `COCCN1C[C@@H]2[C@@H](OC)CCN(C(=O)Cc3ccccc3)[C@@H]2C1` was 55.44%; that for `Cc1cc2n(n1)CC(CNCc1cc(C)on1)CN2` (centres undefined) was 57%.
In the case of `O=C(NC1CC1)[C@H]1CN(Cc2ccc3c(c2)OCO3)C[C@H]2OCC[C@@H]12`, the INHIBITION is listed as -0.18%.
The value for `O=C(NCC1OCCc2cn(CC3CCOCC3)nc21)c1ccsc1` (centres undefined) was -40.44%.
The value for `O=C1C[C@@H]2CC[C@H](CN1)N2C(=O)CCCc1ccc(Cl)cc1` was -29.06%; that for `CN1CCC(N(C)CCC(=O)N2CCC(CCc3ccccc3)CC2)C1` (centres undefined) was 66.79%.
The value for `CCN1CCN(C)C2(CCN(Cc3ccsc3)CC2)C1=O` was 38.64%; that for `Cc1cc(NC(=O)CN2CCCC2c2noc(C(C)C)n2)no1` (centres undefined) was 21.12%.
With `COCCN1C(=O)[C@@H]2CC[C@H]1CN(c1nccc(C)n1)C2`, the INHIBITION is -1.56%.
The value for `CC(Cn1cccn1)C(=O)N1CCC(Nc2cccnn2)CC1` (centres undefined) was 57.23%; that for `Cc1nnc(CN2CCCC2c2ccc(Cl)c(Cl)c2)o1` (centres undefined) was -107.58%.
As for `Cc1ncsc1-c1nnc(C2CCN(Cc3cccc(F)c3F)CC2)o1`, the INHIBITION is on record as 35.56%.
Regarding `CC(C)C1CN(C(=O)c2ccc3nccnc3c2)CCS1` (centres undefined), the INHIBITION is on record as 43.29%.
